Measured values reported in PubChem BioAssay (EPA / NIEHS).
Active and inactive are the calls of the source. Rule for the calls: active = hit-call score of the fitted dose curve at least 0.9, where 1 is the maximum; inactive = score below 0.9.

Experiments:
Settings in all cases: mRNA level, 48 h; actives raise or lower the signal
[1] = read-out: Cyclin D2 (CCND2), CCND2 (gene 894); assay: LTEA_HepaRG_CCND2: Life Technologies and Expression Analysis (LTEA) Assay for Cyclin D2 (CCND2) using HepaRG (AID 2283449);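 note: CCND2 transcript measured by TaqMan qRT-PCR and normalised to three housekeeping genes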
Summary of the method: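 Differentiated human HepaRG cells were exposed for 48 h in serum-free induction medium to eight half-log concentrations topping at 100 uM (0.5% DMSO vehicle). CCND2 mRNA was quantified by TaqMan qRT-PCR, normalised to ACTB, GAPDH and POLR2A, and fitted bidirectionally against DMSO.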

[2] = read-out: Cyclin Dependent Kinase Inhibitor 1A (CDKN1A), CDKN1A (gene 1026); assay: LTEA_HepaRG_CDKN1A: Life Technologies and Expression Analysis (LTEA) Assay for Cyclin Dependent Kinase Inhibitor 1A (CDKN1A) using HepaRG (AID 2283450)
Summary of the method: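 Expression quantified by Fluidigm qRT-PCR with ACTB, GAPDH and POLR2A normalization, fitted bidirectionally against 0.5% DMSO. Cells: HepaRG, plated 48 h then treated 48 h in serum-free induction medium, top concentration 100 uM with half-log dilutions.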

[3] = read-out: catalase (CAT), CAT (gene 847); assay: LTEA_HepaRG_CAT: Life Technologies and Expression Analysis (LTEA) Assay for catalase (CAT) using HepaRG (AID 2283452)
Summary of the method: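 Differentiated HepaRG cells in serum-free induction medium were dosed 48 h in duplicate, eight half-log concentrations from 100 uM in 0.5% DMSO. Transcript measured by TaqMan qRT-PCR, normalised to ACTB/GAPDH/POLR2A, fitted bidirectionally against DMSO.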

[4] = read-out: flavin-containing dimethylaniline monooxygenases 3 (FMO3), FMO3 (gene 2328); assay: LTEA_HepaRG_FMO3: Life Technologies and Expression Analysis (LTEA) Assay for flavin-containing dimethylaniline monooxygenases 3 (FMO3) using HepaRG (AID 2283453)
Summary of the method: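 Differentiated HepaRG cells in serum-free induction medium, exposed 48 h in duplicate to 8 half-log concentrations up to 100 uM in 0.5% DMSO. FMO3 mRNA by qRT-PCR, normalized to ACTB, GAPDH, POLR2A; bidirectional fit vs DMSO.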

[5] = read-out: Cytochrome P450 (CYP1A1), CYP1A1 (gene 1543); assay: LTEA_HepaRG_CYP1A1: Life Technologies and Expression Analysis (LTEA) Assay for Cytochrome P450 (CYP1A1) using HepaRG (AID 2283454)
Summary of the method: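 CYP1A1 transcript levels measured by Fluidigm qRT-PCR against three housekeeping genes, 48 h after chemical dosing of human HepaRG cells (highest concentration 100 uM, half-log steps, 0.5% DMSO vehicle). Gain or loss of signal fitted relative to DMSO.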

[6] = read-out: CFLAR gene, CFLAR (gene 8837); assay: LTEA_HepaRG_CFLAR: Life Technologies and Expression Analysis (LTEA) Assay for CFLAR gene using HepaRG (AID 2283455)
Summary of the method: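 HepaRG cells were plated for 48 h, switched to serum-free induction medium, then exposed in duplicate for 48 h to 8 concentrations (top 100 uM, half-log steps, 0.5% DMSO). CFLAR mRNA was measured by qRT-PCR, normalized to ACTB, GAPDH and POLR2A.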

[7] = read-out: Forkhead box O1 (FOXO1), FOXO1 (gene 2308); assay: LTEA_HepaRG_FOXO1: Life Technologies and Expression Analysis (LTEA) Assay for Forkhead box O1 (FOXO1) using HepaRG (AID 2283456)
Summary of the method: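 Differentiated human HepaRG cells in serum-free induction medium were exposed in duplicate for 48 h to eight half-log concentrations (top 100 uM, 0.5% DMSO). FOXO1 mRNA was measured by TaqMan qRT-PCR, normalised to ACTB, GAPDH and POLR2A, and fitted bidirectionally against DMSO.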

[8] = read-out: growth arrest and DNA damage 45 (GADD45A), GADD45A (gene 1647); assay: LTEA_HepaRG_GADD45A: Life Technologies and Expression Analysis (LTEA) Assay for growth arrest and DNA damage 45 (GADD45A) using HepaRG (AID 2283458)
Summary of the method: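 Differentiated HepaRG cells exposed 48 h in serum-free induction medium to 8 concentrations, top 100 uM in half-log steps, 0.5% DMSO. GADD45A mRNA quantified by qRT-PCR, normalized to ACTB, GAPDH and POLR2A; bidirectional fit versus DMSO.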

[9] = read-out: Forkhead box O3 (FOXO3), FOXO3 (gene 2309); assay: LTEA_HepaRG_FOXO3: Life Technologies and Expression Analysis (LTEA) Assay for Forkhead box O3 (FOXO3) using HepaRG (AID 2283459)
Summary of the method: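 Differentiated human HepaRG cells in serum-free induction medium were exposed in duplicate for 48 h to eight half-log concentrations up to 100 uM in 0.5% DMSO. FOXO3 mRNA was quantified by qRT-PCR, normalized to ACTB, GAPDH and POLR2A, with bidirectional fitting versus DMSO.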

[10] = read-out: growth arrest and DNA damage 45 (GADD45B), GADD45B (gene 4616); assay: LTEA_HepaRG_GADD45B: Life Technologies and Expression Analysis (LTEA) Assay for growth arrest and DNA damage 45 (GADD45B) using HepaRG (AID 2283461)
Summary of the method: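 Transcript level quantified by Fluidigm TaqMan qRT-PCR with three housekeeping genes for normalization, analyzed for up- or down-regulation against 0.5% DMSO. HepaRG cultures dosed 48 h at eight half-log concentrations up to 100 uM, duplicates.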

[11] = read-out: ABC Transporter (ABCC3), ABCC3 (gene 8714); assay: LTEA_HepaRG_ABCC3: Life Technologies and Expression Analysis (LTEA) Assay for ABC Transporter (ABCC3) using HepaRG (AID 2283462)
Summary of the method: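 Transcript level by TaqMan qRT-PCR, normalised to three housekeeping genes, fitted in both directions relative to vehicle. Chemicals tested in duplicate at eight half-log concentrations up to 100 uM for 48 h on HepaRG cells (0.5% DMSO).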

[12] = read-out: ABC Transporter (ABCB11), ABCB11 (gene 8647); assay: LTEA_HepaRG_ABCB11: Life Technologies and Expression Analysis (LTEA) Assay for ABC Transporter (ABCB11) using HepaRG (AID 2283463)
Summary of the method: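 Differentiated human HepaRG cells were exposed for 48 h in serum-free induction medium to eight half-log concentrations up to 100 uM in 0.5% DMSO. ABCB11 mRNA was quantified by qRT-PCR, normalized to ACTB, GAPDH and POLR2A, and fitted bidirectionally versus DMSO.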

[13] = read-out: ABC Transporter (ABCC2), ABCC2 (gene 1244); assay: LTEA_HepaRG_ABCC2: Life Technologies and Expression Analysis (LTEA) Assay for ABC Transporter (ABCC2) using HepaRG (AID 2283464)
Summary of the method: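 Endpoint is ABCC2 transcript level from qRT-PCR, normalized to three housekeeping genes and fitted bidirectionally relative to DMSO. Human HepaRG cells received test chemical for 48 h at up to 100 uM (8 points, half-log steps, 0.5% DMSO), duplicate wells.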

[14] = read-out: Broad substrate specificity ATP-binding cassette transporter ABCG2 (Homo sapiens) (UniProt Q9UNQ0); assay: LTEA_HepaRG_ABCG2: Life Technologies and Expression Analysis (LTEA) Assay for ABC Transporter (ABCG2) using HepaRG (AID 2283465)
Summary of the method: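 Differentiated HepaRG cells in serum-free induction medium were exposed for 48 h, in duplicate, to eight half-log concentrations up to 100 uM in 0.5% DMSO. ABCG2 mRNA was measured by TaqMan qRT-PCR, normalized to ACTB, GAPDH and POLR2A, and fitted bidirectionally versus DMSO.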

[15] = read-out: ATP-citrate lyase (ACLY), ACLY (gene 47); assay: LTEA_HepaRG_ACLY: Life Technologies and Expression Analysis (LTEA) Assay for ATP-citrate lyase (ACLY) using HepaRG (AID 2283466)
Summary of the method: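 Differentiated human HepaRG cells in serum-free induction medium exposed 48 h, in duplicate, to eight half-log concentrations from 100 uM top in 0.5% DMSO; ACLY mRNA measured by qRT-PCR, normalized to ACTB, GAPDH, POLR2A, fitted bidirectionally versus DMSO.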

[16] = read-out: Peroxisomal acyl-coenzyme A oxidase 1 (ACOX1) gene, ACOX1 (gene 51); assay: LTEA_HepaRG_ACOX1: Life Technologies and Expression Analysis (LTEA) Assay for Peroxisomal acyl-coenzyme A oxidase 1 (ACOX1) gene using HepaRG (AID 2283467)
Summary of the method: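 Differentiated human HepaRG cells were exposed in duplicate for 48 h in serum-free induction medium to eight half-log concentrations up to 100 uM in 0.5% DMSO. ACOX1 mRNA was then quantified by TaqMan qRT-PCR, normalized to ACTB, GAPDH and POLR2A.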

[17] = read-out: Alkaline Phosphatase, Placental (ALPP) gene, ALPP (gene 250); assay: LTEA_HepaRG_ALPP: Life Technologies and Expression Analysis (LTEA) Assay for Alkaline Phosphatase, Placental (ALPP) gene using HepaRG (AID 2283468)
Summary of the method: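 ALPP transcript level, measured by qRT-PCR and normalized to three housekeeping genes (ACTB, GAPDH, POLR2A), after 48 h dosing of differentiated HepaRG in serum-free induction medium. Top concentration 100 uM with half-log dilutions (8 points, 0.5% DMSO, duplicates); bidirectional fitting relative to DMSO.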

Measured: AC50

Sequence of Broad substrate specificity ATP-binding cassette transporter ABCG2 (Homo sapiens) (Q9UNQ0 whole entry, looked up): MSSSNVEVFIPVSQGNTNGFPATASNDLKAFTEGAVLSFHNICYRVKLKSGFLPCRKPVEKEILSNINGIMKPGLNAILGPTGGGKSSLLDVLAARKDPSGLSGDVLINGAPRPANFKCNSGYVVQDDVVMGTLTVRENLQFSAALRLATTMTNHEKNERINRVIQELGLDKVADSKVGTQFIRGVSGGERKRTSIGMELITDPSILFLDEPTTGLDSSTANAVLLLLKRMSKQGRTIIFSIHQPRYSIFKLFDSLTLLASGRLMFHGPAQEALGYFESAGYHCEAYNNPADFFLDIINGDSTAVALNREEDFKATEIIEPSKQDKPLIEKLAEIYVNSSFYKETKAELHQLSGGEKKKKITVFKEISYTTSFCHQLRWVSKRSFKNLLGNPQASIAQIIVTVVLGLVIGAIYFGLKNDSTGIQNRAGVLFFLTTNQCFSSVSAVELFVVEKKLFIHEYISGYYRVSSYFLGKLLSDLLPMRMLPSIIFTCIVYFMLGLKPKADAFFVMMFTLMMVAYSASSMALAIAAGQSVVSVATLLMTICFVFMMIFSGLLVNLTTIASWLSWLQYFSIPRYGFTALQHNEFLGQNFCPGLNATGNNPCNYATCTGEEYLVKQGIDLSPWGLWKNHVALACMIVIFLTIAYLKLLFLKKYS

O=C(O)CCCCC(=O)O
active: [5] 73.7 µM
inactive: all other assays above

CN1CCN(Cc2cc(-c3ccc4[nH]c(=O)oc4c3)co2)[C@@H](c2ccc(F)cc2)C1
active: [3] 81.7 µM | [5] 61.3 µM | [7] 82.2 µM | [11] 78 µM | [12] 67.9 µM | [17] 50 µM
inactive: all other assays above

CCOC(=O)C(C)(C)Oc1ccc(Cl)cc1
active: [1] 12.2 µM | [5] 50 µM
inactive: all other assays above

CC(C)c1ccc(C(=O)N=C(N)N)cc1S(C)(=O)=O
inactive: [3] | [4] | [10] | [11] | [15]
active: [1] 0.634 µM | [2] 0.361 µM | [5] 0.6 µM | [6] 0.361 µM | [7] 0.498 µM | [8] 0.676 µM | [9] 0.264 µM | [12] 0.392 µM | [13] 14 µM | [14] 0.681 µM | [16] 7.39 µM | [17] 0.59 µM
